CtBP-E1A blk: CtBP/E1A binding inhibition | hit rate 0.49% among 340,000 | activity change, % (concentration not given with the values) | AID 651724 | AlphaScreen GST-E1A/His-CtBP binding, 1536-well; active compounds read low; in the data active means activity change below about -65%; inconclusive means mostly about -30% to -63%
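Steps: dispense buffer (Tris pH 8.0, NaCl 300 mM, TCEP 1 mM, BSA, Tween 20); add 5X protein mix (GST-E1A, His-CtBP, 125 nM each); pin 23 nL compound; 2 h at 37 °C, dark; add 5X beads (50 ug/mL); 1 h; read.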
RORgamma inh: blocks mouse ROR gamma transcriptional activity; Drosophila S2 Gal4-RORgamma UAS-luciferase reporter, 20 h; Potency, µM (titrated, usually from 53.6 µM), for the others: at the highest dose activity change, negative = inhibition, usual class: inhibitors; hit rate 5.4% among 310,000; AID 2551; further: potency means the concentration at half of the fitted maximal effect; nearly all actives have a fitted effect of over 60% in size
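Read-out: Photinus luciferase luminescence; inhibitors lower reporter signal. Insect Schneider cells with Gal4-ROR gamma fusion under metallothionein promoter, UAS reporter; 700 uM final copper sulfate induction, 20 hr, ambient temperature.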
PKM2 activator: activators of human pyruvate kinase M2. P14618. purified PKM2, Kinase-Glo ATP luminescence, activation; response scale: 0% is enzyme alone, no compound. Potency, µM (titrated, usually from 57.5 µM), inactives show at the top dose activation, usual class: activators. hit rate 0.34% among 260,000; further: potency means the concentration at half of the fitted maximal effect; nearly all actives have a fitted effect of over 55% in size
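ATP formation by purified human PK-M2, quantified via coupled luciferase luminescence after 1 h at room temperature with 0.1 mM ADP and 0.5 mM PEP final.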
Six1-Eya2 blk: blocks human Six1 binding to Eya2; activity change, % (no concentration beside the values); AID 651725; AlphaScreen GST-Six1/His-Eya2 binding, biochemical; active compounds read low; Q15475+O00167; hit rate 0.56% among 360,000; in the data active means activity change below about -65%; inconclusive means mostly about -30% to -63%
Target sequence (O00167 whole entry, looked up): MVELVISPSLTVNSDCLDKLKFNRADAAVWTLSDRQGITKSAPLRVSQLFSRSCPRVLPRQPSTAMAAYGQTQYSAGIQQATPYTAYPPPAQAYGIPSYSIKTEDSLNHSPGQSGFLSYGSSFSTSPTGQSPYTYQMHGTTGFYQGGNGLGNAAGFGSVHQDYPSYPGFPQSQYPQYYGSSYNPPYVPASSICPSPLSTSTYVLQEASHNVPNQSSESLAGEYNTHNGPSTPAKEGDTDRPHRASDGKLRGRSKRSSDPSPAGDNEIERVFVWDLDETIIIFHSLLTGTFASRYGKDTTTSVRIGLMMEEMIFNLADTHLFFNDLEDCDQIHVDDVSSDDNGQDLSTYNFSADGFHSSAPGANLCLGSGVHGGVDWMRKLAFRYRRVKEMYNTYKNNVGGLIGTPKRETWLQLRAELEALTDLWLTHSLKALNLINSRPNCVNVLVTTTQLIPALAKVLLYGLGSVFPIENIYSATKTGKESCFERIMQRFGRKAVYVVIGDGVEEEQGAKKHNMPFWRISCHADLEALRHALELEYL
Target sequence (Q15475 whole entry, looked up): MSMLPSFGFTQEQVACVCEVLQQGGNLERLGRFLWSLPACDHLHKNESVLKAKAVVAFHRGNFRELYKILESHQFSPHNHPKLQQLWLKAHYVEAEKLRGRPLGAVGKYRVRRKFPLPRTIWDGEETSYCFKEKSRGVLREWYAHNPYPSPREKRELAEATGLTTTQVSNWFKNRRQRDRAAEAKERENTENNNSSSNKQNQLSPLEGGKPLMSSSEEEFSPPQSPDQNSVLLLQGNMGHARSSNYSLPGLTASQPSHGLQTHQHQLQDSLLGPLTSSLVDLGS
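Homogeneous AlphaScreen proximity assay pairing GST-Six1 with His-tagged Eya2 (added as 5X mix: 250 nM and 500 nM) in 50 mM Tris pH 8.0, 300 mM NaCl, 1 mM TCEP. Glutathione donor and nickel acceptor beads; 1 h, 37 °C, dark.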
Gal4-VP16 FLuc: Gal4-VP16 reporter inhibition counter-screen; hit rate 3.5% among 310,000; Potency, µM (doses to about 53.6 µM), inactives show top-dose activity, negative = inhibition, usual class: inhibitors; Drosophila S2 Gal4-VP16 UAS-luciferase, luminescence, 20 h;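 further: Gal4-VP16 expression switched on by copper sulfate through the metallothionein promoter; potency means the concentration at half of the fitted maximal effect; nearly all actives have a fitted effect of over 50% in size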
An asterisk follows results filed as active; [ ] = dose if it differs, or a comment. This is a sample that favours compounds with a hit; in the whole collection about 5.6% have one here. Unless noted, the call rests on the fitted dose curve; in most records, active means well fitted curve in the direction sought with a large enough effect; inconclusive means small, poorly fitted or top-dose-only effect, or another doubt; inactive means no such curve, though single readings can be large; an effect the other way counts as inactive or inconclusive. On the % scale 0 is the no-effect control and ±100 the full control effect.

O=C(NCc1ccco1)c1ccc(C(=O)NCc2ccco2)cc1 was read as CtBP-E1A blk -20 and Six1-Eya2 blk 0.
`Cn1c(NC(=S)Nc2ccccc2)nc2ccccc21` gave CtBP-E1A blk -4, RORgamma inh 0.5µM*, PKM2 activator 2%, Six1-Eya2 blk -6 and Gal4-VP16 FLuc 1µM*.
C=CCC(Nc1ccccc1)C12C=CC(O1)C(C(=O)OC)=C2C(=O)OC (stereo unspecified) was read as CtBP-E1A blk 1, RORgamma inh 5.6µM*, PKM2 activator 13%, Six1-Eya2 blk -1 and Gal4-VP16 FLuc 6.3µM*.
For Cc1cc(C)cc(-n2cc[nH]c2=S)c1 the results were CtBP-E1A blk -12, RORgamma inh 7.1µM*, PKM2 activator -7%, Six1-Eya2 blk -3 and Gal4-VP16 FLuc 10µM*.
`Oc1ccc(F)c2cccnc12` gave CtBP-E1A blk 1, RORgamma inh 2.8µM*, PKM2 activator -2%, Six1-Eya2 blk -81* and Gal4-VP16 FLuc 4.5µM*.
Screening Cc1ccc(-n2nc3c([n+]2[O-])CCc2c-3no[n+]2[O-])cc1 returned CtBP-E1A blk 2, RORgamma inh -11%, PKM2 activator 0%, Six1-Eya2 blk 1 and Gal4-VP16 FLuc inconclusive.
CCOc1ccc(C(=O)O/N=C(\N)c2ccccn2)cc1 was read as RORgamma inh 4.5µM*, PKM2 activator -84%, Six1-Eya2 blk 0 and Gal4-VP16 FLuc 10µM*.
Screening CC[C@H](C)[C@H](NC(=O)[C@H](Cc1ccc(O)cc1)NC(=O)[C@@H]1CCCN1C(=O)[C@H](CCCN=C(N)N)NC(=O)[C@H](CCCN=C(N)N)NC(=O)[C@@H]1CCCN1C(=O)[C@H](CCCCN)NC(=O)[C@H](CC(N)=O)NC(=O)[C@H](CCC(N)=O)NC(=O)[C@H](Cc1ccc(O)cc1)NC(=O)[C@H](CC(C)C)NC(=O)[C@@H]1CCC(=O)N1)C(=O)N[C@@H](CC(C)C)C(=O)O returned RORgamma inh 17% and Gal4-VP16 FLuc -2%.
For O=C(/C=C/c1ccccc1)Nc1scc(-c2ccccc2)c1C(=O)O the results were RORgamma inh -33%, PKM2 activator -5%, Six1-Eya2 blk -4 and Gal4-VP16 FLuc inconclusive.
COc1ccc(-c2nc3cnc(N4CCN(C)CC4)nc3n(Cc3cccc(OC)c3)c2=O)cc1 was read as RORgamma inh -19% and Gal4-VP16 FLuc -6%.
O=C(CN1C(=O)NC(c2ccccc2)(c2ccccc2)C1=O)NCCNCCO was read as CtBP-E1A blk 4, RORgamma inh -9%, PKM2 activator 0%, Six1-Eya2 blk 0 and Gal4-VP16 FLuc 1%.
Screening Nc1ccc(C(=O)N/N=C\C=C\c2cccc([N+](=O)[O-])c2)cc1 returned CtBP-E1A blk -10, RORgamma inh inconclusive, PKM2 activator -2%, Six1-Eya2 blk -13 and Gal4-VP16 FLuc -11%.
`CC(C)C(=O)Nc1ccc2c(c1)Cc1cc(NC(=O)C(C)C)ccc1-2` gave CtBP-E1A blk 3, RORgamma inh -27%[1.91 µM], PKM2 activator 1%, Six1-Eya2 blk 4 and Gal4-VP16 FLuc -1%.
Screening CCCNC(=O)NC(=O)CSc1nc2ccccc2c(=O)n1Cc1ccncc1 returned CtBP-E1A blk -18, RORgamma inh 9%, PKM2 activator 0%, Six1-Eya2 blk 9 and Gal4-VP16 FLuc 3%.
`Cc1cccc(NC2=NC(=S)N(c3cccc(C(=O)O)c3)C23CCCCC3)c1` gave RORgamma inh 3%, PKM2 activator -5%, Six1-Eya2 blk -3 and Gal4-VP16 FLuc 0%[10 µM].
Screening COc1ccc(Cl)cc1NC(=S)NCc1cccs1 returned CtBP-E1A blk 0, RORgamma inh 10µM*, PKM2 activator 9%, Six1-Eya2 blk 4 and Gal4-VP16 FLuc inconclusive.
